From PubChem
The list is not random: actives were taken first. Their share in the collection is about 1.8%.
PolyA inh: polyadenylation inhibitors in yeast reporter cells, primary screen, luminescence, S. cerevisiae. S. cerevisiae SKY197-pL101 polyadenylation reporter, beta-gal luminescence; efflux-impaired pdr1/pdr3 knockout yeast; score 100 = 6 SD above DMSO. activity score, % at 12 µM. 300,000 compounds, 0.02% hits. AID 1875, 2009;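 active means lowest replicate activity score at least 50, where 100 means six control SD above control mean; inconclusive means lowest score under 50 but half or more replicates reach 50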;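 further: yeast exposed to compound for 9 h at 30 °C; higher score means more reporter readthrough which indicates perturbed polyadenylation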
NLRP3 yeast inh: NALP3 inflammasome inhibitors in reconstituted yeast, primary screen, luminescence, uHTS; 330,000 compounds, 0.39% hits; AID 2825, 2010; inhibition, % at 10 µM; Yeast reconstituted NLRP3/ASC/caspase-1, beta-gal luminescence, 24 h;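 active means inhibition of 50% or more; inactive means inhibition below 50%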;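 further: plate controls were induced DMSO wells for no effect and uninduced yeast grown without galactose for full effect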
NALP1 inh: NALP1 inflammasome inhibitors in reconstituted yeast, colorimetric, S. cerevisiae, triplicate retest; inhibition, % at 10 µM; 280,000 compounds, 0.61% hits; S. cerevisiae NALP1/ASC/caspase-1 growth, X-gal OD620, 72 h; in the data active means inhibition mostly above about 24%, no sharp cut-off; inactive means mostly below about 32%
SUMO Mot1 rescue: yeast Mot1-301 growth rescue at high temperature, primary screen, SUMOylation pathway inhibitor project, S. cerevisiae, ATP luminescence, 38.5C; S. cerevisiae Mot1-301 growth rescue; percent above DMSO median, 100 means doubled; growth rescue, % at 18.8 µM; 320,000 compounds, 1% hits;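 active means every valid replicate shows activation above 250% relative to neutral control wells; inactive means the rest, any valid replicate at or below 250%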;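 further: OY570 slx delta 5 strain wells were the positive control but not used for scaling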
NALP3 yeast conf: NALP3 inhibitors retested in yeast, confirmation, luminescence, single concentration. 1,300 compounds, 81% hits. AID 435006, 2010. yeast expressing human NALP3. inhibition, % at 10 µM. shares compounds with NLRP3 yeast inh; in the data active means inhibition above about 48%
Casp1-ASC yeast: CASP1-PYCARD signaling inhibition in yeast, confirmatory test, counterassay for NLRP3 inhibitor program, one-dose. shares compounds with NLRP3 yeast inh. yeast expressing Caspase-1-ASC, luminescence counter screen. inhibition, % at 10 µM. 1,000 compounds, 66% hits. AID 488784, 2010
NALP3 yeast rt: NALP3 inhibitors in yeast, repeat test, confirmation, luminescence, single concentration, retest. AID 488794, 2010. inhibition, % at 10 µM. shares compounds with NLRP3 yeast inh. yeast expressing human NALP3, luminescence read-out. 1,000 compounds, 53% hits
The depositor's hits bear a star; ? = inconclusive; · = no result given; + = active, no number. Unless noted, no stated cut-off is given here; in the data, active means inhibition above about 50%; inactive means the rest.

SMILES	PolyA inh	NLRP3 yeast inh	NALP1 inh	SUMO Mot1 rescue	NALP3 yeast conf	Casp1-ASC yeast	NALP3 yeast rt
Cc1ccc(Nc2cc(C)nn2-c2nc(C)cc(=O)[nH]2)cc1	-84	76*	9	22	81*	97*	93*
Cc1ccc(NC(=O)C(=O)NCC2CCCN2S(=O)(=O)c2cccs2)cc1C (stereo unspecified)	2	12	·	-1	·	·	·
Cc1cc(O)cc2c(=O)c3ccccc3sc12	-18	79*	7	-6	92*	54*	63*
CCn1c2ccccc2c2cc(/C=N/n3cnnc3)ccc21	-35	31	-4	9	·	·	·
COc1ccc(C(=O)c2cc([N+](=O)[O-])ccc2N2CCCC2)cc1	-13	56*	34	0	23	·	·
Cc1c(C(=O)Nc2cc(F)cc(F)c2)cnn1-c1ccccc1	?	71*	24	25	76*	76*	70*
C=C1/C(=C\C=C2/CCC[C@]3(C)[C@@H]([C@H](C)CCCC(C)(C)O)CC[C@@H]23)C[C@@H](O)C[C@@H]1O	-4	57*	3	9	58*	55*	37
NCCc1nnc(SCc2ccccc2)o1	-15	61*	16	1	75*	61*	61*
CCOC(=O)C1=C(c2ccccc2)ON(C)C1c1ccccc1 (stereo unspecified)	-4	15	34	-8	·	·	·
C/C(CC(C)(C)C1CCCCC1)=N\NC(N)=S	-52	54*	9	143	20	·	·
CCCCOc1ccc(C(=O)Oc2ccc(C)nc2)cc1	-3	80*	28	-11	87*	92*	84*
CC(C)(O)C#Cc1ccc(C(=O)N2CCCC(CCC(=O)NCc3ccccc3F)C2)cc1 (stereo unspecified)	-5	-9	9	5	·	·	·
CCOCCCNC(=O)C(c1ccccc1)N(Cc1cccs1)C(=O)CNC(=O)c1ccccc1 (stereo unspecified)	-12	10	16	-6	·	·	·
Oc1ccc(N=Nc2ccc(Br)cc2)c(O)c1	-8	58*	23	13	73*	44	36
Clc1ccc(OCc2nnnn2-c2ccccc2)cc1	3	-114	-35	-13	-41	·	·
COc1ccc2cc1Oc1ccc(cc1)C[C@H]1c3c(cc(OC)c4c3Oc3c(ccc5c3[C@H](C2)N(C)CC5)O4)CCN1C	·	69*	·	-34	53*	57*	69*
CNc1nc(SCc2ccc(C)cc2)nc2c1CCCC2	-1	97*	99*	-4	99*	99*	99*
CC(C)c1ccccc1NC(=O)c1ccc(CN(c2ccccc2)S(=O)(=O)c2ccccc2)cc1	22	13	14	-5	·	·	·
O=C(Nc1cccc(Cl)c1)c1ccc2c(=O)n3c(nc2c1)CCCCC3	23	70*	1	·	66*	·	·
Cc1ccc(C)c(CSc2nnc(CCN)o2)c1	-32	72*	3	-3	80*	65*	72*
COc1ccc(NC(=O)C(C)N2C(=O)c3ccccc3S2(=O)=O)c(OC)c1 (stereo unspecified)	-7	15	·	30	·	·	·
CCCC(=O)Nc1ccc(N2CCCCC2)cc1	-3	11	-1	81	·	·	·
O=C(NC1=NCCS1)c1ccccc1OCc1ccccc1Cl	-78	96*	20	-10	99*	98*	98*
CC(C)CCOc1cccc(OCC(=O)Nc2ccncc2)c1	-35	66*	36	317*	78*	86*	60*
S=C(Nc1ccc(Cl)c(Cl)c1)NC1CCCCC1	-16	53*	32	22	59*	85*	68*
SMILES	PolyA inh	NLRP3 yeast inh	NALP1 inh	SUMO Mot1 rescue	NALP3 yeast conf	Casp1-ASC yeast	NALP3 yeast rt
CCCCCCCCC(=O)N1CCN(c2cc3c(cc2F)c(=O)c(C(=O)O)cn3CC)CC1	3	57*	-10	-15	52*	25	27
CS(=O)(=O)N1CCC(C(=O)Nc2cccc(Br)c2)CC1	-1	13	17	23	·	·	·
Cn1cnc([N+](=O)[O-])c1NC(C)(C)C	-20	15	31	-26	·	·	·
O=C(N/N=C/c1cccs1)c1ccc2ccccc2c1	19	66*	8	33	81*	68*	66*
COc1cc(NC(=O)CCc2nnc3ccc(NCc4ccco4)nn23)cc(OC)c1	0	3	6	238	·	·	·
Cc1ccccc1OCc1nc2c3c(ncn2n1)-c1ccccc1CC31CCCC1	14	-7	26	-10	·	·	·
NNC(=O)c1ccc2nc(-c3ccc(Br)cc3)cn2c1	-19	53*	39*	43	70*	·	·
N#CC12C(N)=NC3(OCCO3)C1(C#N)C1=C(CCC1)NC2c1ccccc1 (stereo unspecified)	-21	14	18	-3	·	·	·
C(=C\c1ccccc1)/CSc1nnc(-c2cccnc2)o1	-4	52*	9	-21	45	47	37
Cc1csc(NC(=O)C2CCN(S(=O)(=O)c3ccc4c(c3)oc(=O)n4C)CC2)n1	-8	7	-51	12	·	·	·
Cc1cc(C(=O)COC(=O)c2csc3c2CCCC3)c(C)n1C	14	54*	-6	1	62*	33	23
CCC(=O)c1cc(F)c(N2CCN(S(=O)(=O)c3ccccc3)CC2)cc1C	3	14	9	-6	·	·	·
CC(=O)N1N=C(c2ccc(Cl)cc2)OC1(C)C	-7	71*	42	-7	51*	52*	34
Cc1ccc(-n2c(SCCN)nnc2-c2cccc(C)c2)cc1	8	78*	·	139	78*	·	·
O=C(Nc1cccc(S(=O)(=O)N2CCOCC2)c1)c1ccc2ccccc2n1	13	-104	·	-2	-2	·	·
Oc1c(/C=N/c2ccccn2)sc2ccccc12	-3	65*	-13	+	76*	44	70*
COc1ccc(Oc2c(C)oc3c(CN4CCOCC4)c(O)ccc3c2=O)cc1	-6	8	18	-5	·	·	·
Cc1ccc(-n2nnnc2SCC(=O)N2CCc3ccccc3C2)cc1	0	70*	-6	·	76*	77*	74*
S=C(NC1CCCCC1)N1CCOCCOCCN(C(=S)NC2CCCCC2)CCOCCOCC1	-2	0	·	-6	·	·	·
Cc1ccc(/C=C(\C#N)c2nc3ccccc3[nH]2)s1	3	51*	-17	4	63*	45	47
O=[N+]([O-])c1ccc(O)c2ncccc12	-7	83*	158*	109	92*	99*	98*
C=CCc1c(C)c(C#N)c2nc3ccccc3n2c1NCCN(C)C	-22	54*	33*	-3	81*	78*	42
COc1ccc(N=Nc2ccc(O)c3ncccc23)cc1	29	32	·	-27	·	·	·
C/C(=N\NC(=O)c1ccc(Cl)cc1)c1ccccn1	-45	72*	36*	25	85*	94*	83*
